Test results: the supplement of paper PMC10849652
About 8,800 targets were measured; listed, in parts, are those with a hit and a random draw of the rest. About 0.5% of all pairs of compound and target were hits. Unmarked numbers belong to inactive results.

Experiments:
Assay in all cases: log2 fold change, soluble protein after heating vs DMSO (PISA); higher = thermal stabilisation; K562 lysate, 10 uM; active = over 0.2 and 3.5 SD of the protein, either way, in both replicates (recomputed)
nilotinib = compound: Cc1cn(-c2cc(NC(=O)c3ccc(C)c(Nc4nccc(-c5cccnc5)n4)c3)cc(C(F)(F)F)c2)cn1 [nilotinib]
In short: (§1)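 Pellets of K562 cells were dounce-homogenised in PBS pH 7.4 with 1 mM MgCl2, and the crude extract was held at 1 mg/mL protein for a 30 min treatment with 10 μM compound. Aliquots were heated for 3 min over 48°C-58°C and pooled before NP-40 was added to 0.5% at 4°C. The supernatant from 21,000xg for 90 min was quantified by TMTpro 16plex LC-MS/MS with channel sums equalised. Values are reported from duplicates as log-two fold change in thermal stability relative to solvent controls.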

[1] = compound: Cc1nc(Nc2n[nH]c3c2CN(C(=O)N[C@H](CN(C)C)c2ccccc2)C3(C)C)c2sccc2n1
In short: as §1

dasatinib = compound: Cc1nc(Nc2ncc(C(=O)Nc3c(C)cccc3Cl)s2)cc(N2CCN(CCO)CC2)n1 [dasatinib]
In short: as §1

[2] = compound: Cc1ncc(-c2ccnc(Nc3ccc(S(C)(=O)=O)cc3)n2)n1C(C)C
In short: as §1

[3] = compound: Cn1cc(-c2ccc3c(c2)CCN3C(=O)Cc2cccc(C(F)(F)F)c2)c2c(N)ncnc21
In short: as §1

quisinostat = compound: Cn1cc(CNCC2CCN(c3ncc(C(=O)NO)cn3)CC2)c2ccccc21 [quisinostat]
In short: as §1

tipifarnib = compound: Cn1cncc1[C@@](N)(c1ccc(Cl)cc1)c1ccc2c(c1)c(-c1cccc(Cl)c1)cc(=O)n2C [tipifarnib]
In short: as §1

[4] = compound: NC(=O)Nc1cc(-c2cccc(F)c2)sc1C(=O)N[C@H]1CCCNC1
In short: as §1

[5] = compound: NC(=O)c1cnc(N[C@@H]2CCCC[C@@H]2N)nc1Nc1cccc(-n2nccn2)c1
In short: as §1

[6] = compound: NC1(c2ccc(-c3nc4ccn5c(=O)[nH]nc5c4cc3-c3ccccc3)cc2)CCC1
In short: as §1

Sequence of UniProt Q8NEC7 (Q8NEC7 whole entry, looked up): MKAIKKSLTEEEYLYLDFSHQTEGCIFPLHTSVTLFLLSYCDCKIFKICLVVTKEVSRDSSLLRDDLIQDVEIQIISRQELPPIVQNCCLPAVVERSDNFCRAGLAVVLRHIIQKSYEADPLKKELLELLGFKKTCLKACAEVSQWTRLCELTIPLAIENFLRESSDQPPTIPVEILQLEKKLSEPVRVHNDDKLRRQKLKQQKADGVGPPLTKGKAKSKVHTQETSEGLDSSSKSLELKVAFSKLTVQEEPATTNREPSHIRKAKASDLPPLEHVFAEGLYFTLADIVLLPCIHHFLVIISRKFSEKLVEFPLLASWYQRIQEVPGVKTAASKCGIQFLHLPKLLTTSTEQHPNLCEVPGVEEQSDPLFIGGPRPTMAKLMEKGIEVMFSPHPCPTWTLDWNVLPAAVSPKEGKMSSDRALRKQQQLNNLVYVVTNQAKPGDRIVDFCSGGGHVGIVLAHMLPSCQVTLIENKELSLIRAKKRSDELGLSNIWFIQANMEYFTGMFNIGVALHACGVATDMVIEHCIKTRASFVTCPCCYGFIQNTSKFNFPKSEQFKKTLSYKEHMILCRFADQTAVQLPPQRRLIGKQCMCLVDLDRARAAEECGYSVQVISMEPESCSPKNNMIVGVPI
Sequence of UniProt Q9Y5Q9 (Q9Y5Q9 whole entry, looked up): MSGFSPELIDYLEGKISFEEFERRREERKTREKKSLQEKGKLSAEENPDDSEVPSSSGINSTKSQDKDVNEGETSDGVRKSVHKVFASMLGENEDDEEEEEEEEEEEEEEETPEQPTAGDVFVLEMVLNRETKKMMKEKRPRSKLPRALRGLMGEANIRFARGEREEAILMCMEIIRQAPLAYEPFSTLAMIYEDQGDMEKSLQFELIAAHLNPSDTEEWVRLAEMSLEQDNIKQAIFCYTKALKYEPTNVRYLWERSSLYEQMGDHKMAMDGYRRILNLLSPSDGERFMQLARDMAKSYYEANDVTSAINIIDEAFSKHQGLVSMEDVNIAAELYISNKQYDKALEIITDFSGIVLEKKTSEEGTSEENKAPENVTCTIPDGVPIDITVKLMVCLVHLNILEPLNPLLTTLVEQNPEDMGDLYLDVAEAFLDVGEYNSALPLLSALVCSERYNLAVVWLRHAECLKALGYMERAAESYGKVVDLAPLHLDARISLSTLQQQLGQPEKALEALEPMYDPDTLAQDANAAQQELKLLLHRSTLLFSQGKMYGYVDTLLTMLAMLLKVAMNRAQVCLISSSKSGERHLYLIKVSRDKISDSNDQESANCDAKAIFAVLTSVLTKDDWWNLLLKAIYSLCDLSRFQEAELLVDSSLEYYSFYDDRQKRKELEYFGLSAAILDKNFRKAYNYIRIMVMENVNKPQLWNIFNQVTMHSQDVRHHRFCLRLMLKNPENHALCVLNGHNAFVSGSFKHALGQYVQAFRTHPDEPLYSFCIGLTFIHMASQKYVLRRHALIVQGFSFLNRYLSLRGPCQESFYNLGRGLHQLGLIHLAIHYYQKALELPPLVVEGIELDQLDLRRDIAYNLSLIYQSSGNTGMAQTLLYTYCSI
Sequence of UniProt Q9P2X3 (Q9P2X3 whole entry, looked up): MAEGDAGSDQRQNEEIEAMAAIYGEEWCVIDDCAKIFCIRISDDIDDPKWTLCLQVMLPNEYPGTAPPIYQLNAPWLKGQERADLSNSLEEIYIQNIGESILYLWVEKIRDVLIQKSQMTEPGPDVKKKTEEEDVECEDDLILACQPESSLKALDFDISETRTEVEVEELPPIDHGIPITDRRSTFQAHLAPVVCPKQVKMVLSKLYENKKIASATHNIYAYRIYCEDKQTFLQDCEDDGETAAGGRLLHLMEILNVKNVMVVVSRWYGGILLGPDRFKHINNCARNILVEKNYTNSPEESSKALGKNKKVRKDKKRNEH
Sequence of UniProt P55795 (P55795 whole entry, looked up): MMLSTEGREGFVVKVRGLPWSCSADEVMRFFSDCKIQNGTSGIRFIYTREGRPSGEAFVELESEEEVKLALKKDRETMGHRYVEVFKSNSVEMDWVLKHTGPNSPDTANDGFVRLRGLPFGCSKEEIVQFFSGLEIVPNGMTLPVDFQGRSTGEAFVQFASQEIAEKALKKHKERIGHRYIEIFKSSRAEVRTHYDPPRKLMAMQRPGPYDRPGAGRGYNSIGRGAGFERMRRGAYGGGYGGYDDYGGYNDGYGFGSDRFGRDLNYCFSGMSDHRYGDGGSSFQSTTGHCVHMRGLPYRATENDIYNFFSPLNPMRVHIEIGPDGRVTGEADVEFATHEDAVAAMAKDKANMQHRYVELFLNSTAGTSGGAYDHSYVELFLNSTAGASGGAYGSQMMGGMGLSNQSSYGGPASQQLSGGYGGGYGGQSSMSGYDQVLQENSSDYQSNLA
Sequence of UniProt Q14527 (Q14527 whole entry, looked up): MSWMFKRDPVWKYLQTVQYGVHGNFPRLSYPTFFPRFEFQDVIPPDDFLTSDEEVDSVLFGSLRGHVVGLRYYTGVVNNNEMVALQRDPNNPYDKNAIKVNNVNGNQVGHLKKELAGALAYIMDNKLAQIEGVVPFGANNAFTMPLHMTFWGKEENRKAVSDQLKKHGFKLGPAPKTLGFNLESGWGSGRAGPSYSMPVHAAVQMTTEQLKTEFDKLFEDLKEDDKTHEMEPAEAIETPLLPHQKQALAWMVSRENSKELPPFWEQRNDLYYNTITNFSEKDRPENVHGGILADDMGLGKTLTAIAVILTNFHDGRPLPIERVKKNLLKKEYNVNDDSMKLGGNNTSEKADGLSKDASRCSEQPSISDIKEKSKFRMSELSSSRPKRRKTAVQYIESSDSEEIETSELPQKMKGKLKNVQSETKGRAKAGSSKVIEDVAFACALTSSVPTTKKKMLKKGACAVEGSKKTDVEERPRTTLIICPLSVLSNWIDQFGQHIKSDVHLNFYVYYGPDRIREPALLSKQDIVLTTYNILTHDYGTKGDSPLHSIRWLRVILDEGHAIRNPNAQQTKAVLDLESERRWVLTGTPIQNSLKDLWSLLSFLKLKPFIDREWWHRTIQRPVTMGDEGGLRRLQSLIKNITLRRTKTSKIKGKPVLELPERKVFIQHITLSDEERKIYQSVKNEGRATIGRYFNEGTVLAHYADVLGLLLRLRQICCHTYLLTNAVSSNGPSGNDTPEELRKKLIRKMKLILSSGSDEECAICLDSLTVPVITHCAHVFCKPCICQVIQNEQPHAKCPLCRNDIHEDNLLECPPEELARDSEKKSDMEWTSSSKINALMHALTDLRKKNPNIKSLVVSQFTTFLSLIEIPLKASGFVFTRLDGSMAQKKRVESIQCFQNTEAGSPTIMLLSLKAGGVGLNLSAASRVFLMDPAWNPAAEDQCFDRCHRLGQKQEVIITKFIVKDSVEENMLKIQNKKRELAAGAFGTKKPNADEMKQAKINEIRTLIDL
Sequence of UniProt O15357 (O15357 whole entry, looked up): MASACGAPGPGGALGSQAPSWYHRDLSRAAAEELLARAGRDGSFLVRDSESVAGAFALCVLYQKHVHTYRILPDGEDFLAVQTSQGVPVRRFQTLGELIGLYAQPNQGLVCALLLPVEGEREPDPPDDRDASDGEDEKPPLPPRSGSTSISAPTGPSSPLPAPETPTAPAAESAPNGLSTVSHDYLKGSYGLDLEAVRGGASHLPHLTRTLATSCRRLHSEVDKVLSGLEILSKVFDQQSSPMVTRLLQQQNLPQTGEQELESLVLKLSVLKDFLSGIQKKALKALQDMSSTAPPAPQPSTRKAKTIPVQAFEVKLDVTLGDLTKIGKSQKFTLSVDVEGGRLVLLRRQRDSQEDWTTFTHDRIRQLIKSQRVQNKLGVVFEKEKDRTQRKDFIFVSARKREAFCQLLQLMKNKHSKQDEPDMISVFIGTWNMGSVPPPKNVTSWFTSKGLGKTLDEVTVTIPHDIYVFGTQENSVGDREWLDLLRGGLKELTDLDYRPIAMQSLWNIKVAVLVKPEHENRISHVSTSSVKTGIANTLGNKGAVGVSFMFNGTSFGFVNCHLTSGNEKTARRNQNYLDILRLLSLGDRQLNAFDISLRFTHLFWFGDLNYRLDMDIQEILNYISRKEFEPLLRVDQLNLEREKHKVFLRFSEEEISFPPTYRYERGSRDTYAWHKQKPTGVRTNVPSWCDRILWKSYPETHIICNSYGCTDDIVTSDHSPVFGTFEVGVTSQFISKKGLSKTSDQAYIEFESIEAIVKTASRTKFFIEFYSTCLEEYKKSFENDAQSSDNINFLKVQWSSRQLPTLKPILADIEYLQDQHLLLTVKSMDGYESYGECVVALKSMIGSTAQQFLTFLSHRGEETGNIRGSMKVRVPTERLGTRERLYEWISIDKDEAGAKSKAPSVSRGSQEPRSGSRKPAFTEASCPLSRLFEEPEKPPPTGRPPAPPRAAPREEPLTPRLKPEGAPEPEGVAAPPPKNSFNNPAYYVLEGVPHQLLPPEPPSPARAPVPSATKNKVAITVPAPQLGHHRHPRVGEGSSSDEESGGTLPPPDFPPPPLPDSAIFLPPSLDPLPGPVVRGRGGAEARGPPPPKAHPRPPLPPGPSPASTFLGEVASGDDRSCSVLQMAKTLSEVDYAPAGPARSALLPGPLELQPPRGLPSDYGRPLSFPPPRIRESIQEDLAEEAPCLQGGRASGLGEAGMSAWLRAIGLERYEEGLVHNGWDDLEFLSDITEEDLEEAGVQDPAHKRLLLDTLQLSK
Sequence of UniProt P17096 (P17096 whole entry, looked up): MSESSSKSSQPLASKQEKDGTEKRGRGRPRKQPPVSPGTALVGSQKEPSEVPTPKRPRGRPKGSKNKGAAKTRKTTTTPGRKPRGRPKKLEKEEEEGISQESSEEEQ
Sequence of UniProt P13598 (P13598 whole entry, looked up): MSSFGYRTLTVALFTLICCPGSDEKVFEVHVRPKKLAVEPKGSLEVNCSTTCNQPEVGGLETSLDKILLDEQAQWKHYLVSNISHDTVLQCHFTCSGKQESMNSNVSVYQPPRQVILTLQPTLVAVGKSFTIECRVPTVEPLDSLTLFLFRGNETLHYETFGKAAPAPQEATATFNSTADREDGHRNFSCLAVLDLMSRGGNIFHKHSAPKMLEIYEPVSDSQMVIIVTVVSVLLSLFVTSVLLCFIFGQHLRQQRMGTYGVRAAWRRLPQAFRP

Row | Target | log2 fold change (nilotinib) | log2 fold change [1] | log2 fold change (dasatinib) | log2 fold change [2] | log2 fold change [3] | log2 fold change (quisinostat) | log2 fold change (tipifarnib) | log2 fold change [4] | log2 fold change [5] | log2 fold change [6]
1 | IMPDH2 (UniProt H0Y4R1) | 0.106 | -0.012 | 0.004 | 0.014 | -0.066 | -0.153 | -0.09 | 0.02 | -0.01 | –
2 | ICAM2 (UniProt P13598) | 0.081 | -0.077 | 0.013 | 0.012 | -0.035 | 0.007 | -0.016 | -0.018 | -0.004 | 0.018
3 | INTS1 (UniProt Q8N201) | -0.041 | 0.012 | -0.087 | 0.035 | 0.028 | -0.01 | 0.017 | 0.016 | -0.038 | 0.011
4 | INPPL1 (UniProt O15357) | -0.007 | -0.001 | -0.031 | -0.02 | 0.035 | 0 | -0.026 | 0.032 | 0.028 | 0.003
5 | GLB1 (UniProt P16278) | -0.006 | 0.03 | -0.026 | 0.023 | 0.003 | 0.03 | 0.017 | -0.016 | -0.011 | -0.022
6 | ITPKA (UniProt P23677) | -0.005 | 0.045 | -0.064 | -0.001 | -0.002 | -0.026 | -0.001 | 0.044 | 0.021 | -0.027
7 | GTPBP2 (UniProt Q9BX10) | 0.016 | -0.009 | -0.023 | -0.014 | 0.005 | -0.136 | -0.079 | 0.042 | 0.04 | 0.046
8 | IRAK1 (UniProt P51617) | -0.036 | 0.011 | 0.051 | 0.112 | 0.131 | -0.145 | 0.016 | 0.373 (active) | 0.005 | -0.005
9 | HECTD4 (UniProt J3KPF0) | 0.014 | -0.009 | -0.077 | -0.007 | 0.037 | -0.145 | 0.016 | 0.02 | 0.011 | 0.017
10 | HLTF (UniProt Q14527) | -0.039 | 0.004 | -0.041 | -0.051 | 0.05 | 0.021 | -0.148 | 0.102 | 0.055 | -0.085
11 | HADHB (UniProt P55084) | 0.052 | -0.028 | -0.026 | 0.022 | 0.066 | -0.064 | 0.028 | -0.122 | -0.076 | 0.073
12 | IMPACT (UniProt Q9P2X3) | 0.087 | -0.066 | 0.013 | -0.687 (active) | 0.04 | -0.103 | -0.13 | 0.11 | 0.071 | 0.087
13 | KBTBD4 isoform 2 (UniProt Q9NVX7) | 0.063 | -0.019 | -0.017 | -0.086 | -0.022 | -0.038 | 0.154 | 0.086 | -0.018 | -0.039
14 | HMGCS1 (UniProt Q01581) | 0.003 | -0.015 | 0.02 | 0.012 | -0.005 | -0.007 | 0.001 | -0.016 | -0.008 | -0.018
15 | HAUS3 (UniProt Q68CZ6) | 0.02 | -0.027 | -0.075 | 0.008 | 0.003 | -0.059 | -0.045 | 0.017 | -0.015 | -0.038
16 | KBTBD2 (UniProt Q8IY47) | 0.014 | -0.005 | 0.012 | 0.006 | 0.028 | -0.178 | -0.018 | 0.007 | 0.009 | -0.202
17 | HEATR6 (UniProt Q6AI08) | -0.085 | 0.022 | -0.019 | 0.022 | 0 | -0.008 | -0.06 | 0.055 | 0.041 | 0.026
18 | GTF3C3 (UniProt Q9Y5Q9) | 0.035 | 0.052 | 0.008 | -0.026 | 0.009 | -0.134 | -0.057 | 0.031 | 0.009 | -0.084
19 | INTS5 (UniProt Q6P9B9) | 0.11 | -0.093 | -0.012 | 0.062 | 0.055 | -0.002 | 0.294 | 0.043 | -0.064 | 0.081
20 | KEAP1 (UniProt Q14145) | -0.01 | 0.01 | -0.023 | -0.014 | -0.044 | -0.078 | -0.02 | 0.011 | 0.022 | -0.002
21 | HMGA1 isoform 2 (UniProt P17096) | 0.209 | 0.014 | 0.091 | 0.395 | -0.099 | 0.289 | 0.168 | -0.018 | -0.064 | -0.101
22 | GSTCD (UniProt Q8NEC7) | 0.039 | -0.04 | -0.003 | -0.005 | -0.098 | -0.053 | 0.01 | 0.08 | -0.014 | -0.008
23 | HNRNPH2 (UniProt P55795) | -0.07 | 0.04 | 0.049 | 0.071 | 0.003 | -0.147 | -0.003 | 0.014 | -0.037 | -0.113
24 | GSK3B isoform 2 (UniProt P49841) | -0.06 | 0.576 | -0.023 | 0.64 (active) | -0.028 | -0.084 | 0.003 | 0 | 0.061 | -0.039
25 | HMGA1 (UniProt P17096) | 0.035 | 0.039 | -0.012 | 0.014 | -0.08 | -0.018 | 0.032 | -0.004 | -0.025 | -0.059
26 | GRK2 (UniProt P25098) | 0.001 | 0.393 (active) | -0.058 | 0.01 | 0 | 0.034 | -0.001 | 0.397 (active) | 0.043 | -0.027
27 | HIST2H2BC (UniProt Q6DN03) | 0.003 | -0.021 | 0.051 | -0.01 | -0.079 | -0.014 | 0.037 | 0.016 | -0.01 | 0.058
28 | HSPBAP1 (UniProt Q96EW2) | 0.1 | 0.039 | 0.011 | 0.14 | 0.213 | -0.07 | 0.056 | 0.024 | -0.056 | 0.032
29 | HAUS4 (UniProt Q9H6D7) | 0.03 | -0.05 | -0.052 | 0.016 | 0.052 | -0.065 | -0.021 | 0.053 | 0.014 | -0.012
30 | HARS (UniProt P12081) | 0.031 | 0.003 | -0.006 | -0.015 | 0.008 | -0.021 | 0.019 | -0.019 | 0.005 | 0.021
